Assay results reported in the supplement of paper PMC10849652.
Targets with a hit are over-represented here; the source holds about 8,800 in all. About 0.5% of all pairs of compound and target were hits.

Tests used:
Experiment in all cases: log2 fold change, soluble protein after heating vs DMSO (PISA); higher = thermal stabilisation; K562 lysate, 10 uM; active = over 0.2 and 3.5 SD of the protein, either way, in both replicates (recomputed)
[1] = compound: NCC(=O)Nc1ccc(-n2nc(C(F)(F)F)cc2-c2ccc3c(ccc4ccccc43)c2)cc1
In short: (§1)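 Values give the log-two fold change in thermal stability against solvent controls, from duplicates. Crude K562 extract at 1 mg/mL protein, made by dounce homogenisation in PBS pH 7.4 with 1 mM MgCl2, was treated with 10 μM compound for 30 min. After 3 min heating across 48°C-58°C, aliquots were pooled, adjusted to 0.5% NP-40 at 4°C and centrifuged at 21,000xg for 90 min. The supernatant was measured by TMTpro 16plex LC-MS/MS with channel sums equalised.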

vorinostat = compound: O=C(CCCCCCC(=O)Nc1ccccc1)NO [vorinostat]
In short: as §1

silmitasertib = compound: O=C(O)c1ccc2c(c1)nc(Nc1cccc(Cl)c1)c1ccncc12 [silmitasertib]
In short: as §1

[2] = compound: O=C1NC(=O)C(c2cnc3ccccn23)=C1c1cn2c3c(cc(F)cc13)CN(C(=O)N1CCCCC1)CC2
In short: as §1

entospletinib = compound: c1cn2cc(-c3ccc4cn[nH]c4c3)nc(Nc3ccc(N4CCOCC4)cc3)c2n1 [entospletinib]
In short: as §1

Measured: log2 fold change

POLR2G (UniProt P62487)
inactive: [1] 0.001 | vorinostat 0.116 | silmitasertib -0.043 | [2] -0.03 | entospletinib 0.014

POLA1 (UniProt P09884)
active: vorinostat -0.293
inactive: [1] 0.009 | silmitasertib -0.019 | [2] 0.006 | entospletinib -0.016

PRKACB isoform 2 (UniProt P22694)
inactive: [1] -0.014 | vorinostat -0.018 | silmitasertib 0.054 | [2] 0.002 | entospletinib 0.042

PYURF (UniProt Q96I23)
active: [1] -0.346
inactive: vorinostat -0.007 | silmitasertib -0.001 | [2] -0.055 | entospletinib -0.048

PIR (UniProt O00625)
inactive: [1] 0.015 | vorinostat 0.035 | silmitasertib -0.049 | [2] -0.013 | entospletinib -0.035

PRIM2 (UniProt P49643)
active: vorinostat -0.296
inactive: [1] -0.008 | silmitasertib 0.09 | [2] 0 | entospletinib 0.003

PRRC2A (UniProt P48634)
inactive: [1] 0.012 | vorinostat 0.108 | silmitasertib -0.026 | [2] -0.018 | entospletinib -0.003

PIK3CB (UniProt P42338)
inactive: [1] -0.041 | vorinostat -0.395 | silmitasertib 0.321 | [2] -0.046 | entospletinib 0.038

PIP4P2 (UniProt Q8N4L2)
inactive: [1] 0.004 | vorinostat 0.029 | silmitasertib 0.034 | [2] 0.034 | entospletinib -0.05

PDS5A (UniProt Q29RF7)
inactive: [1] -0.001 | silmitasertib 0.073 | [2] -0.01 | entospletinib 0.047
active: vorinostat -0.525

PPP2R5C isoform 2 (UniProt Q13362)
inactive: [1] -0.004 | vorinostat -0.12 | silmitasertib 0.015 | [2] 0.086

PLA2G4B isoform 6 (UniProt P0C869)
Sequence of UniProt P0C869 (P0C869 whole entry, looked up): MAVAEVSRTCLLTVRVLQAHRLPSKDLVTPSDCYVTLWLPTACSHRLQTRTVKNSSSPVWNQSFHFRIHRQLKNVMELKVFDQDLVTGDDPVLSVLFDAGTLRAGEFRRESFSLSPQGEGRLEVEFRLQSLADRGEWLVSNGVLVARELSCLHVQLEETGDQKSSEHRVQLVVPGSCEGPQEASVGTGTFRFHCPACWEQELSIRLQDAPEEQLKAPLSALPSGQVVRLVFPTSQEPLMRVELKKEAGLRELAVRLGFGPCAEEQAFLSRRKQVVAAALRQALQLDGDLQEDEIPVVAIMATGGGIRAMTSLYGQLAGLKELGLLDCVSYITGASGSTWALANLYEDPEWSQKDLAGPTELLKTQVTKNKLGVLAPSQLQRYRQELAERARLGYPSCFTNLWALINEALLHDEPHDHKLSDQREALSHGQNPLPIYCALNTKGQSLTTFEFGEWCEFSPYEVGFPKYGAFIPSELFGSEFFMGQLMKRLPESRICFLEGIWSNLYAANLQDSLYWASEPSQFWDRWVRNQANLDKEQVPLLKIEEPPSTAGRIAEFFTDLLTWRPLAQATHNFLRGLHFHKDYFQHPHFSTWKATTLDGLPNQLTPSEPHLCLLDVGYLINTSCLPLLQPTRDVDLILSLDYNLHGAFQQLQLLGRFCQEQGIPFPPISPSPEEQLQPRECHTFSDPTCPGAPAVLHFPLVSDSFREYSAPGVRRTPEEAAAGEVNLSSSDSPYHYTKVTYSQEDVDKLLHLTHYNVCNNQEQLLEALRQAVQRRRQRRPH
inactive: [1] -0.008 | vorinostat 0.002 | silmitasertib -0.017 | [2] 0.264 | entospletinib 0.06

PLEKHO2 (UniProt Q8TD55)
inactive: [1] 0.045 | vorinostat -0.103 | silmitasertib 0.347 | [2] -0.018 | entospletinib 0.082

PEX2 (UniProt P28328)
inactive: [1] -0.055 | vorinostat -0.25 | silmitasertib 0.042 | [2] 0.043

PUS3 (UniProt Q9BZE2)
active: vorinostat -0.527
inactive: [1] 0.051 | silmitasertib 0.11 | [2] 0.017 | entospletinib -0.041

PUF60 isoform 2 (UniProt Q9UHX1)
inactive: [1] -0.061 | vorinostat 0.23 | silmitasertib 0.075 | [2] 0.026 | entospletinib 0.027

PCBP2 isoform 8 (UniProt Q15366)
Sequence of UniProt Q15366 (Q15366 whole entry, looked up): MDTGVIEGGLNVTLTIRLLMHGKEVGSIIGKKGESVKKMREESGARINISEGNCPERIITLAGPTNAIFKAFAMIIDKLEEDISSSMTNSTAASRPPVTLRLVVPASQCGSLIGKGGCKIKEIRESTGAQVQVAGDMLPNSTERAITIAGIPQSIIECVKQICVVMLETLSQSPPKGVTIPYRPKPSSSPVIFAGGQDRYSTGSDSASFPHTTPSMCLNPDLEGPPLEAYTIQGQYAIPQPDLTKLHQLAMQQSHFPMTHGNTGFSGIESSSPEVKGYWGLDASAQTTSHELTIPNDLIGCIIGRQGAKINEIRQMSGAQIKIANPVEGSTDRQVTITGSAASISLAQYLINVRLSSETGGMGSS
inactive: [1] -0.06 | silmitasertib -0.037 | [2] 0.054 | entospletinib -0.091
active: vorinostat -0.489

PDCD10 (UniProt Q9BUL8)
inactive: [1] -0.009 | vorinostat 0.158 | silmitasertib -0.001 | [2] -0.037 | entospletinib 0.011

PCBP2 (UniProt H3BRU6)
active: vorinostat -0.662
inactive: [1] 0.139 | silmitasertib -0.102 | [2] -0.053 | entospletinib 0.061

PHKG1 isoform 2 (UniProt Q16816)
inactive: [1] 0.053 | vorinostat -0.342 | silmitasertib 0.259 | [2] -0.123 | entospletinib -0.002

PMPCA (UniProt Q10713)
inactive: [1] 0.031 | vorinostat 0.033 | silmitasertib -0.044 | [2] 0.003 | entospletinib -0.019

PRAME (UniProt P78395)
inactive: [1] 0.025 | silmitasertib 0.043 | [2] 0.004 | entospletinib 0.048
active: vorinostat -0.283

PPIC (UniProt P45877)
inactive: [1] 0.12 | vorinostat 0.044 | silmitasertib 0.021 | [2] 0.262

PRMT5 (UniProt O14744)
inactive: [1] 0.012 | vorinostat 0.013 | silmitasertib -0.037 | [2] 0.001 | entospletinib 0.013

PMS1 (UniProt P54277)
inactive: [1] 0.01 | silmitasertib 0.018 | [2] 0.026 | entospletinib -0.011
active: vorinostat -0.342

PLXNB2 (UniProt O15031)
inactive: [1] 0.003 | vorinostat 0.033 | silmitasertib 0.001 | [2] 0.019 | entospletinib -0.03

PRKDC (UniProt P78527)
inactive: [1] -0.089 | [2] 0.207 | entospletinib 0.013
active: vorinostat -0.426 | silmitasertib 0.762

PHKA1 (UniProt P46020)
active: vorinostat -0.223
inactive: [1] 0.002 | silmitasertib 0.184 | [2] -0.001 | entospletinib -0.01

PTGS1 isoform 6 (UniProt P23219)
inactive: [1] -0.013 | vorinostat 0.05 | silmitasertib -0.033 | [2] 0.003 | entospletinib -0.017

PDCD4 (UniProt Q53EL6)
inactive: [1] 0.004 | silmitasertib 0.014 | [2] 0.003 | entospletinib 0.038
active: vorinostat -0.378

PTK2B (UniProt Q14289)
inactive: [1] 0.016 | silmitasertib 0.021 | [2] -0.088 | entospletinib -0.002
active: vorinostat -0.339

PI4KA (UniProt P42356)
inactive: [1] -0.011 | silmitasertib 0.077 | [2] 0.004 | entospletinib 0.031
active: vorinostat -0.426

PRIM1 (UniProt P49642)
active: vorinostat -0.284
inactive: [1] -0.015 | silmitasertib 0.049 | [2] 0.024 | entospletinib 0.035

PUM1 isoform 3 (UniProt Q14671)
Sequence of UniProt Q14671 (Q14671 whole entry, looked up): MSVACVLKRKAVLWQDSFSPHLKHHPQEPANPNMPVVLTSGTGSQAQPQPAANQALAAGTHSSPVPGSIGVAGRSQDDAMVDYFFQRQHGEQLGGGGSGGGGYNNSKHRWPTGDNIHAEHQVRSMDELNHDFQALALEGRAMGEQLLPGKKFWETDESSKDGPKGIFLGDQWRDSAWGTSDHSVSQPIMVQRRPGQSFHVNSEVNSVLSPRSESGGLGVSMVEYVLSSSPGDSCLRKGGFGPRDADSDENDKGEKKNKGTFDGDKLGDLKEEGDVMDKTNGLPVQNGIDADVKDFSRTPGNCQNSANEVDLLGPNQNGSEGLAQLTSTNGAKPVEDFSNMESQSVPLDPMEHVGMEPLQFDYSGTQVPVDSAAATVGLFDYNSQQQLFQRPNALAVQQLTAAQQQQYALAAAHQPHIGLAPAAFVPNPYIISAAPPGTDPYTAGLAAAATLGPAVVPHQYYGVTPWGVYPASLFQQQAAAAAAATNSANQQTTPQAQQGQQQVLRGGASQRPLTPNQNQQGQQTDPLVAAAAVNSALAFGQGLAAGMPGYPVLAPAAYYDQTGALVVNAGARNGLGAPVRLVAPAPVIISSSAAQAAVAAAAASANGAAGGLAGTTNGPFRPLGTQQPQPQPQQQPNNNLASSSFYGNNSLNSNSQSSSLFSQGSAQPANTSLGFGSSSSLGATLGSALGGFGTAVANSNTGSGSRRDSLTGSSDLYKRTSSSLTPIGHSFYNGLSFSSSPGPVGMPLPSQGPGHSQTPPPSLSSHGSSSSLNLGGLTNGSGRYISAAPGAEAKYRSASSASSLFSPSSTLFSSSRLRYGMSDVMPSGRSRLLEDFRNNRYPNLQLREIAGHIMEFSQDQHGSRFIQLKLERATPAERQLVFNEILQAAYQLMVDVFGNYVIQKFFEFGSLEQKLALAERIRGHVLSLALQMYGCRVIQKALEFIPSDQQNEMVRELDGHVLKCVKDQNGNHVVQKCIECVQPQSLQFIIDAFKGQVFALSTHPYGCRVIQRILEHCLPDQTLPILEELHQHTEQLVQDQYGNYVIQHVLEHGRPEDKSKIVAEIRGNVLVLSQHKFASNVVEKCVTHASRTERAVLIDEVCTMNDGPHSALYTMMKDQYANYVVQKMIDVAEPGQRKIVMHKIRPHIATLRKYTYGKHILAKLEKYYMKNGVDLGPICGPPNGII
inactive: [1] 0.027 | vorinostat -0.192 | silmitasertib 0 | [2] -0.004 | entospletinib -0.009

PRKAB2 (UniProt O43741)
inactive: [1] -0.006 | vorinostat -0.009 | silmitasertib 0.111 | [2] 0.096 | entospletinib 0.013

PPP4R2 (UniProt Q9NY27)
Sequence of UniProt Q9NY27 (Q9NY27 whole entry, looked up): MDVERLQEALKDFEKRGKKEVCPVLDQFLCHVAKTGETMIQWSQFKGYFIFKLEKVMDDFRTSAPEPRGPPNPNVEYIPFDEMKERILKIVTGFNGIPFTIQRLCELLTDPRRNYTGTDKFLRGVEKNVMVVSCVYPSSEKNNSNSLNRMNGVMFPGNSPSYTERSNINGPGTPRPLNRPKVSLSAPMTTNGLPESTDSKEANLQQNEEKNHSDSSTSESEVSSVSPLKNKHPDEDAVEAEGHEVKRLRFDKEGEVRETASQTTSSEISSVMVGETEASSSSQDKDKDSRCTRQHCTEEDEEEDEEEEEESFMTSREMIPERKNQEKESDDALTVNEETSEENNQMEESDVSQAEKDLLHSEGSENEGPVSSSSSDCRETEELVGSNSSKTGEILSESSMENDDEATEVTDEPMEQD
inactive: [1] -0.007 | vorinostat -0.053 | silmitasertib -0.016 | [2] 0.023 | entospletinib -0.001

PIK3CD (UniProt O00329)
inactive: [1] -0.059 | silmitasertib 0.223 | [2] -0.004
active: vorinostat -0.516

PRKCB isoform 2 (UniProt P05771)
inactive: [1] 0.046 | vorinostat -0.145 | silmitasertib 0.012 | [2] -0.164 | entospletinib 0.004

PDE4DIP isoform 4 (UniProt Q5VU43)
Sequence of UniProt Q5VU43 (Q5VU43 whole entry, looked up): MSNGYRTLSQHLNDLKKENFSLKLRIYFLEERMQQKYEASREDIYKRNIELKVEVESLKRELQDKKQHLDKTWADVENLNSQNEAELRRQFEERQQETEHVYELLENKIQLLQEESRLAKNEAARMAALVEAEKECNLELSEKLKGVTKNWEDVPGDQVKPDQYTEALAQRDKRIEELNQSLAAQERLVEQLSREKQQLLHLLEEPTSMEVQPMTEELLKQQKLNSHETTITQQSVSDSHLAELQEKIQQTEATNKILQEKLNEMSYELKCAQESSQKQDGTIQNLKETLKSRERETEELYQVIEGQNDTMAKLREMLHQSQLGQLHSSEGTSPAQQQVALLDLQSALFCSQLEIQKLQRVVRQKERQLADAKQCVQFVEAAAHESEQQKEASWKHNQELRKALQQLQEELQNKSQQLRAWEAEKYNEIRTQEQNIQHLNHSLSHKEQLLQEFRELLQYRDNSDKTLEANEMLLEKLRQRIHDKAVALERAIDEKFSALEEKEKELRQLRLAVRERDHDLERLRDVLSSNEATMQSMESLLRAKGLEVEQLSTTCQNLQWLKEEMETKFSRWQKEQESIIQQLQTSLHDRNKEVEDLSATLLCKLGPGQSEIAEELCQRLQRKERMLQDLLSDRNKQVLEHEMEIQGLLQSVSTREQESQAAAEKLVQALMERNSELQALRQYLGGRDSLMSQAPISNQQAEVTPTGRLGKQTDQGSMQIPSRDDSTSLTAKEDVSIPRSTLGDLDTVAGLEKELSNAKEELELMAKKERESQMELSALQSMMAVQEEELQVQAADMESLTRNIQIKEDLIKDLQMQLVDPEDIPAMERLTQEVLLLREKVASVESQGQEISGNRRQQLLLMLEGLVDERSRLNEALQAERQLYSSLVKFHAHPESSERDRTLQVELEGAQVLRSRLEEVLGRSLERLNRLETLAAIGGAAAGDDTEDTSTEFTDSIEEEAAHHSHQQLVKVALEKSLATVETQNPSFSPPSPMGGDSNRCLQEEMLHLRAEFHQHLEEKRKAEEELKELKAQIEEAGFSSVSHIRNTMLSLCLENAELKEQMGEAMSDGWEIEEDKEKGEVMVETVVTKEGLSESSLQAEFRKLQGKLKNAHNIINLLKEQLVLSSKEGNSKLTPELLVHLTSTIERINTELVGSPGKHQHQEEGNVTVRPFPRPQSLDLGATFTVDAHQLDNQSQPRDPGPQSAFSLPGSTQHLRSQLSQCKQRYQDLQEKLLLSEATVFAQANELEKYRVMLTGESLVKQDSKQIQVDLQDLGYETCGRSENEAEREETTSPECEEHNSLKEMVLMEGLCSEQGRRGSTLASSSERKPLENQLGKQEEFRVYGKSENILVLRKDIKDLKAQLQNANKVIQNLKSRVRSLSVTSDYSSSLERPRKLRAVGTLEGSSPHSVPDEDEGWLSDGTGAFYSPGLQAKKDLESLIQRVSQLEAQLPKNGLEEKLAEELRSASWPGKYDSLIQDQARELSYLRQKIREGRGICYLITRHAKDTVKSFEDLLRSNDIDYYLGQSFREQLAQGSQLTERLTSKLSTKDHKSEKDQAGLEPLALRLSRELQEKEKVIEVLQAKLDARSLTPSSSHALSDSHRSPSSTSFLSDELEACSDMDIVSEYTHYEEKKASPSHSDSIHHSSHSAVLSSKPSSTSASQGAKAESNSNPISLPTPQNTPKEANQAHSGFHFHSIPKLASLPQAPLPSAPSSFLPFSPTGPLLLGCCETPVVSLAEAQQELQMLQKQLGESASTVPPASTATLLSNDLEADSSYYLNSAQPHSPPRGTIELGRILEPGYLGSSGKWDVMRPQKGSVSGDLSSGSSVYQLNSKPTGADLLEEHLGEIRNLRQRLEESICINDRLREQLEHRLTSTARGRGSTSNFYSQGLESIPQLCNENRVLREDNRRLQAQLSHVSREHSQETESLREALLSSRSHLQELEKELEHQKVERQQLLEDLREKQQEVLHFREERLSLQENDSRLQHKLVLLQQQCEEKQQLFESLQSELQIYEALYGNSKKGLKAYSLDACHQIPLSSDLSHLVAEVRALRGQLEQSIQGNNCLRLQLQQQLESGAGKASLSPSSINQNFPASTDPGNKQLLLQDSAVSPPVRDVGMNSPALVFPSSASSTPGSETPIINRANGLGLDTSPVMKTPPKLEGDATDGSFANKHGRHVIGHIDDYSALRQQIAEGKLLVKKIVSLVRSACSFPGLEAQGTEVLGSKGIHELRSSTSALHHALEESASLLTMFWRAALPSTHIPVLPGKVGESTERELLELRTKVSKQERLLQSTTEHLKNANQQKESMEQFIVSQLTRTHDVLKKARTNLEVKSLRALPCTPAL
inactive: [1] 0.077 | vorinostat 0.029 | silmitasertib -0.029 | [2] 0.057 | entospletinib -0.025

PRPF6 (UniProt O94906)
inactive: [1] 0.002 | silmitasertib 0.047 | [2] 0.004 | entospletinib 0.026
active: vorinostat -0.262

POLR3E (UniProt Q9NVU0)
active: vorinostat -0.263
inactive: [1] -0.017 | silmitasertib -0.023 | [2] 0.027 | entospletinib -0.004

PUS1 (UniProt Q9Y606)
active: vorinostat -0.321
inactive: [1] 0.04 | silmitasertib 0.041 | [2] -0.013 | entospletinib -0.022

PLIN2 (UniProt Q99541)
inactive: [1] 0.012 | vorinostat 0.063 | silmitasertib -0.008 | [2] 0.008 | entospletinib -0.032

PIK3R2 (UniProt O00459)
inactive: [1] -0.007 | vorinostat -0.245 | silmitasertib 0.201 | [2] -0.029 | entospletinib -0.092

POLB (UniProt P06746)
inactive: [1] 0.027 | silmitasertib -0.106 | [2] -0.023 | entospletinib 0.022
active: vorinostat -0.302

PSMB9 (UniProt P28065)
inactive: [1] 0.07 | vorinostat 0.057 | silmitasertib 0.008 | [2] 0.081 | entospletinib 0

PFDN2 (UniProt Q9UHV9)
inactive: [1] -0.049 | vorinostat 0.098 | silmitasertib 0.015 | [2] -0.068 | entospletinib 0.007

POLD1 (UniProt P28340)
inactive: [1] 0.016 | silmitasertib 0.016 | [2] 0.005 | entospletinib -0.009
active: vorinostat -0.245

PMS2 (UniProt P54278)
active: vorinostat -0.384
inactive: [1] 0.064 | silmitasertib 0.026 | [2] 0.027 | entospletinib 0.001

PPIL3 (UniProt Q9H2H8)
inactive: [1] 0.084 | vorinostat -0.155 | silmitasertib -0.022 | [2] 0.029 | entospletinib -0.016

PDPK1 (UniProt O15530)
inactive: [1] -0.056 | vorinostat -0.246 | silmitasertib 0.09 | [2] 0.004 | entospletinib -0.007

PTMA (UniProt P06454)
inactive: [1] -0.002 | vorinostat 0.093 | silmitasertib -0.036 | [2] 0.023 | entospletinib -0.025

PDXDC1 (UniProt Q6P996)
inactive: [1] -0.041 | silmitasertib 0.038 | [2] 0.018 | entospletinib -0.019
active: vorinostat -0.233

PHKB isoform 3 (UniProt Q93100)
inactive: [1] -0.023 | silmitasertib 0.07 | [2] 0.016 | entospletinib 0.023
active: vorinostat -0.288
